Reference: PubChem BioAssay (NCATS)
Results filed as inconclusive are left out. A call without a number means that no potency is given here. The source made the active and inactive calls. Unless noted, the call rests on the fitted dose curve; in most records, active means well fitted curve in the direction sought with a large enough effect; inconclusive means small, poorly fitted or top-dose-only effect, or another doubt; inactive means no such curve, though single readings can be large; an effect the other way counts as inactive or inconclusive.

What was measured:
[1] = target: Catechol O-methyltransferase (Homo sapiens) (UniProt P21964); assay: Confirmatory Screen for Target Class Profiling of Small Molecule Inhibitors of Methyltransferases (AID 1745852; calls by dose curve; further: potency means the concentration at half of the fitted maximal effect); details: MTase-Glo luminescence, SAH detection, recombinant enzyme; measured here: COMT max response; stronger effect = lower value
[2] = target: Guanidinoacetate N-methyltransferase (Homo sapiens) (UniProt Q14353); assay: as above; details: MTase-Glo luminescence, SAH detection, recombinant enzyme; activity change, negative = inhibition: at 57.3 µM (top of the series) unless noted; series mostly up to 57.3 µM
[3] = target: Nicotinamide N-methyltransferase (Homo sapiens) (UniProt P40261); assay: as above; details: MTase-Glo luminescence, SAH detection, recombinant enzyme; measured here: NNMT max response; stronger effect = lower value
[4] = target: Phenylethanolamine N-methyltransferase (Homo sapiens) (UniProt P11086); assay: as above; details: MTase-Glo luminescence, SAH detection, recombinant enzyme; measured here: PNMT max response; stronger effect = lower value
[5] = target: Glutathione peroxidase 1 (Homo sapiens) (UniProt P07203); assay: Primary qHTS Assay for Inhibitors of Recombinant Selenoprotein Glutathione Peroxidase 1 (GPX1) (AID 1845191); details: recombinant GPX1, GR-coupled NADPH fluorescence, 15 min; series mostly up to 48.8 µM; further: nearly all actives have a fitted effect of over 65% in size
Summary of the method: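 NADPH consumption tracked by fluorescence at 340/450 nm between t=0 and t=15 min, room temperature. Final mix: 10 nM GPX1, 100 nM glutathione reductase, 1 mM GSH, 0.5 mM NADPH, 0.5 mM cumene hydroperoxide, 0.01% BSA; 30 min compound–enzyme preincubation.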

[6] = target: Phospholipid hydroperoxide glutathione peroxidase GPX4 (Homo sapiens) (UniProt P36969); assay: Primary qHTS Assay for Inhibitors of Recombinant Selenoprotein Glutathione Peroxidase 4 (GPX4) (AID 1845192); details: recombinant GPX4, GR-coupled NADPH fluorescence, 15 min; series mostly up to 50 µM; further: nearly all actives have a fitted effect of over 65% in size; further: potency means the concentration at half of the fitted maximal effect
Summary of the method: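 NADPH consumption followed by fluorescence at 340/450 nm, t=0 and after 15 min at room temperature. Reaction started with cumene hydroperoxide (0.5 mM final) after 30 min compound–GPX4 preincubation; final 200 nM GPX4, 100 nM GR, 1 mM GSH, 0.5 mM NADPH.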

[7] = target: Luciferin 4-monooxygenase (Photinus pyralis) (UniProt P08659); assay: Primary firefly luciferase (FLuc) qHTS assay for identification of artifact compounds. (AID 1845220); details: purified firefly luciferase, luminescence, 5 min; series mostly up to 54.1 µM; further: nearly all actives have a fitted effect of over 60% in size
Summary of the method: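 FLuc 10 nM; luciferin 10 uM; ATP 10 uM; Tris-acetate pH 7.6, Mg-acetate 10 mM; 15 min RT preincubation; 5 min reaction; luminescence.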

[8] = Primary fluorescence-based thiol-reactive (MSTI) qHTS assay for identification of artifact compounds. (AID 1845221); details: MSTI thiol-reactivity probe, 1 h; series mostly up to 53.8 µM; further: nearly all actives have a fitted effect of over 65% in size; further: potency means the concentration at half of the fitted maximal effect
Summary of the method: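 First, 4 uM MSTI in 2% DMSO/PBS pH 7.4 was dispensed; next, compounds were added; then plates sat 1 h at room temperature without light. Finally, emission at 598 nm was recorded.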

[9] = system: Nanoluciferase (engineered Oplophorus gracilirostris luciferase); assay: Primary Nanoluciferase (NLuc) qHTS assay for identification of artifact compounds. (AID 1845222); details: NLuc-conditioned medium, Nano-Glo luminescence, 5 min; series mostly up to 54.1 µM;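 further: NLuc secreted into diluted conditioned medium of S16 cells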
Summary of the method: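 NLuc from S16 cell medium (1:55) plus test compounds, 15 min, room temperature. Luminescence after Nano-Glo (1:100) addition, 5 min.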

[10] = Primary redox qHTS assay for identification of artifact compounds. (AID 1845223); details: Amplex Red/HRP redox cycling with DTT, fluorescence; series mostly up to 53.8 µM
Summary of the method: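 Redox-cycling detection via DTT (250 uM final) oxidation coupled to Amplex Red (25 uM)/HRP (250 mU/mL) in HBSS. 15 min preincubation plus 30 min after DTT, room temperature. Ex/Em 525/598 nm; 4-parameter Hill fit against DMSO and 10 uM DA3003.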

Catechol O-methyltransferase (Homo sapiens), sequence (P21964 whole entry, looked up): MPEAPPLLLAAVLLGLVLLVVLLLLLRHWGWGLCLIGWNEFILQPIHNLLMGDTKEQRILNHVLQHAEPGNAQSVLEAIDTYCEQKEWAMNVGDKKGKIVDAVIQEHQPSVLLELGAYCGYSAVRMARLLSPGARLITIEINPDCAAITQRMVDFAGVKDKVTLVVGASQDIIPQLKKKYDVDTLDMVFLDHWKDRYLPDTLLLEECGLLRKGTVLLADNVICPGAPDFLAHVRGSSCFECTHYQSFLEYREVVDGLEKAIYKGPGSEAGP
Nicotinamide N-methyltransferase (Homo sapiens), sequence (P40261 whole entry, looked up): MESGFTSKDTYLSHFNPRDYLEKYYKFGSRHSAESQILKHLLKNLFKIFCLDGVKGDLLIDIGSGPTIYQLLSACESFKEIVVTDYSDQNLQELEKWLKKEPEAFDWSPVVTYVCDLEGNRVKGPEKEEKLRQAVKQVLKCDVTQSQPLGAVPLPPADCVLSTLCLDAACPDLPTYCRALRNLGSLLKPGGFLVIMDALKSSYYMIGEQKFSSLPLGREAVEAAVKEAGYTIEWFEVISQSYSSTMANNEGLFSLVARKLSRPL
Phenylethanolamine N-methyltransferase (Homo sapiens), sequence (P11086 whole entry, looked up): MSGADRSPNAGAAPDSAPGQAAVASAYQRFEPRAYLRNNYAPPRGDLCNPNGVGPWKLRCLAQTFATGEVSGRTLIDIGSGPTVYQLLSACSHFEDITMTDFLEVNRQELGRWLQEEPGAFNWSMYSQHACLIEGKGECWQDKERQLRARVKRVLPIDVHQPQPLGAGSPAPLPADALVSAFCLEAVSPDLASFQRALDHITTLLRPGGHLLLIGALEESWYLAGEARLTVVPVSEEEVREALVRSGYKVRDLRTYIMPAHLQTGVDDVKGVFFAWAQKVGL
Glutathione peroxidase 1 (Homo sapiens), sequence (P07203 whole entry, looked up): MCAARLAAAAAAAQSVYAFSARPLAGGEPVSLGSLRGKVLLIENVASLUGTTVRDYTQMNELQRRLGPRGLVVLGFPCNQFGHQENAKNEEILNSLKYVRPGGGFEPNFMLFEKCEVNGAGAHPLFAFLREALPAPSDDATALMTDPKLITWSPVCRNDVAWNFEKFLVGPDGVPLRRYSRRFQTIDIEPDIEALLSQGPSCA
Phospholipid hydroperoxide glutathione peroxidase GPX4 (Homo sapiens), sequence (P36969 whole entry, looked up): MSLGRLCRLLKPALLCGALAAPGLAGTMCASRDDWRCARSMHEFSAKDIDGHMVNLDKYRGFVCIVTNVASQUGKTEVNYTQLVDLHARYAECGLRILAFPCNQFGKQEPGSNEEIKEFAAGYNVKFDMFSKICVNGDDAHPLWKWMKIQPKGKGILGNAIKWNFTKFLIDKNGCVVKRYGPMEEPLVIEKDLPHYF

| Compound | activity [1] [%] | activity change, negative = inhibition [2] | activity [3] [%] | activity [4] [%] | Potency [5] | Potency [6] | Potency [7] | Potency [8] | Potency [9] | Potency [10] | Potency [2] |
| --- | --- | --- | --- | --- | --- | --- | --- | --- | --- | --- | --- |
| O=C(NCCCNc1nc(Nc2cccc(CN3CCOCC3)c2)ncc1C1CC1)C1CCC1 | -3.13 | 0% | -11.4 | -23.2 | inactive | inactive | inactive | inactive | inactive | inactive |  |
| Fc1ccc2[nH]ccc2c1-c1nc(N2CCOCC2)c2sc(CN3CCN(CC4CC4)CC3)cc2n1 | -1.17 | 0% | -62.5 | -22.1 | inactive | inactive | inactive | inactive | inactive | inactive |  |
| CC12CCC3C1C(c1c(cc(O)c(C(=O)c4ccccc4)c1O)O2)C3(C)C (stereo not given) | -35.5 |  | -25.6 | -30.9 | inactive | inactive | inactive | inactive | inactive | inactive | 21.1 µM (active) |
| Cc1cn(CCN2CCN(c3ccccc3-c3cc(C#N)cc(C(=O)NCCCN4CCCC4)c3)CC2)c2ccccc12 | 3.99 | 10.2% | -4.29 | 2.94 | inactive | inactive | inactive | inactive | inactive | inactive |  |
| c1cc(NCCc2c[nH]c3ccccc23)cc(Nc2ccncc2)c1 | -7.79 |  | -26 | -13.2 | inactive | inactive | inactive | 2.67 µM (active) | inactive | inactive | 48.2 µM (active) |
| COc1cccc(-c2cn(-c3ccc(CCN4CCC(O)CC4)cc3)c3ncnc(N)c23)c1 | -79.5 |  | -80.6 | -84.3 | inactive | inactive | inactive | inactive | inactive | inactive | 24.1 µM (active) |
| COc1ccccc1N1CCN(c2ncnc3n[nH]c(Br)c23)CC1 | -8.96 | -0.635% | -42.7 | -19.8 | inactive | inactive | inactive | inactive | inactive | inactive |  |
| O=C([C@@H]1CCCN(c2ccc3[nH]c(C4(n5cc(Cl)cn5)CC4)nc3n2)C1)N1CCCC1 | -0.433 | 0% | 0.992 | 0.881 | inactive | 25.5 µM (active) | inactive | inactive | inactive | inactive |  |
| COc1cc2ncnc(Nc3cccc(I)c3)c2cc1OC | -55.8 |  | -40.1 | -56.9 | inactive | inactive | inactive | inactive | inactive | inactive | 34.1 µM (active) |
| COc1cc(/C=N\NC(=O)c2ccc3c(c2)OCO3)ccc1OCc1ccccc1 | -3.52 | 1.69% | -20.5 | -1.07 | inactive | inactive | inactive | inactive | inactive | inactive |  |
| O=C(c1ccc(Cl)cc1)N1CCN(c2ccnc3cc(Cl)ccc23)CC1 | -6.44 | -4.09% | -41.3 | -10.9 | inactive | inactive | inactive | inactive | inactive | inactive |  |
| CC(C)C[C@H](C(=O)O)c1cc(-c2ccc(C(F)(F)F)cc2)cc(-c2ccc(C(F)(F)F)cc2)c1 | -6.76 |  | -40.6 | -16.1 | inactive | inactive | inactive | inactive | inactive | inactive | 48.2 µM (active) |
| COc1cc(N2CCC(N)CC2)ccc1Nc1ncc(Cl)c(-c2c[nH]c3ccccc23)n1 | -32.1 |  | -35.8 | -27 | inactive | inactive | inactive | 1.89 µM (active) | inactive | inactive | 24.1 µM (active) |
| CC(C)(C[C@@](O)(Cc1cc2ccncc2[nH]1)C(F)(F)F)c1cc(F)ccc1O | 1.72 | 0% | -1.53 | -1.87 | inactive | inactive | inactive | inactive | inactive | inactive |  |
| C=C1C(=O)OC2/C=C(/C)C3=CC(=O)C(C)(CC(OC(=O)/C(C)=C/COC(C)=O)C12)O3 (stereo not given) | -88.1 | 0.139% [at 29.8 µM] | 0.146 | -3.18 | inactive | inactive | inactive | 4.12 µM (active) | inactive | inactive |  |
| COc1cc(/C=C2\CCCN([C@@H](C)c3ccc(F)cc3)C2=O)ccc1-n1cnc(C)c1 | -8.51 |  | -25.5 | -13 | inactive | inactive | inactive | inactive | inactive | inactive | 2.41 µM (active) |
| C=C1C(=O)OC2C1CCC1(C)C(O)CCC(=C)C21 (stereo not given) | -62.8 | -2.15% | 1.08 | -1.43 | inactive | inactive | inactive | 11.9 µM (active) | inactive | inactive |  |
| C=C1C(=O)OC2/C=C(\CO)CC/C=C(\C=O)C(OC)C(OC(=O)C(C)CC)C12 (stereo not given) | -88.5 | 0% [at 29.8 µM] | 4.11 | 1.39 | inactive | inactive | inactive | 4.12 µM (active) | inactive | inactive |  |
| CCCCNc1ncc(C(=O)NCc2ccc(-n3ccnc3)cc2)c(NC2CCC(O)CC2)n1 (stereo not given) | -11.6 | -6.08% | -47.3 | -34.7 | inactive | inactive | inactive | inactive | inactive | inactive |  |
